Screen size: about 48,000 compounds; about 13,000 (27%) showed an effect of 50% or more. This is one part of the list.
Tested on: Wolbachia pipientis
Test: Anti-Wolbachia Cell-Based Screen
Format: functional
Design: scale not given: in the data most compounds retested in dose-response had high values
Settings: 5 µM

Going from `CC(=O)N1CCC(C(=O)Nc2nnc(C(F)(F)F)[nH]2)CC1` to `COCC(=O)N1CCC(C(=O)Nc2ccc(S(N)(=O)=O)cc2)CC1`, the “Percent Effect” value rises from -2.768% to -0.7847%.

First: CC(=O)N[C@@H]1CN(C(=O)c2cnccn2)C[C@H]1c1ccc(C)cc1
Second: COc1ccc([C@@H]2CN(Cc3cccnc3N)C[C@H]2NC(C)=O)cc1
The “Percent Effect” value of the first is lower: 4.61% for the first, 100.4% for the second.

Going from `Cc1ncc(CN2CCC(c3ccnn3C)CC2)n1-c1ccccc1` to `O=C(NCc1ccccc1CN1CCC(O)CC1)Nc1ccccn1`, the “Percent Effect” value falls from 4.232% to -0.8138%.

Going from `O=C(NCCOCCO)c1cnc(-c2ccccc2)nc1O` to `Nc1ncc(C(=O)N2CCCC(N)CC2)c(-c2ccccc2)n1` (stereo not given), the “Percent Effect” value falls from -4.282% to -5.532%.

Going from `COc1cnc(CN2CCN(CC(C)C)C(=O)C2C)cc1O` (stereo not given) to `COc1ccc(-c2noc(CN3CC(n4cccn4)C3)n2)c(OC)c1`, the “Percent Effect” value rises from -7.655% to 7.442%.

Compared with `Cc1cccc(-c2noc(CN3CC(n4cccn4)C3)n2)c1`, `c1cnn(C2CN(Cc3nc(-c4ccsc4)no3)C2)c1` is lower in “Percent Effect” value: 120.1% for the first, -8.892% for the second.

Going from `Cn1cnc2c1CCN(Cc1nc(-c3ccsc3)no1)C2` to `Cc1cnn(C2CN(Cc3nc(-c4ccsc4)no3)C2)c1`, the “Percent Effect” value rises from -4.856% to 107.2%.

Going from `COc1ccc(-c2nc(CN3CC(n4cc(C)cn4)C3)no2)cc1` to `COc1ccc(-c2noc(CN3CC(n4cc(C)cn4)C3)n2)cc1`, the “Percent Effect” value rises from 7.343% to 101.6%.

Going from `c1coc(-c2noc(CN3CC(n4cccn4)C3)n2)c1` to `Cc1ccc(-c2nnc(CN3CC(n4cc(C)cn4)C3)o2)cc1`, the “Percent Effect” value rises from -9.344% to 13.03%.

First: COCC(NC(=O)c1ccoc1)c1ccc(C)o1 (stereo not given)
Second: CCNC(=O)C1CCN(Cc2csc(-c3ccc(C)o3)n2)CC1
The “Percent Effect” value of the first is lower: -2.661% for the first, 8.641% for the second.

First: Cc1ncsc1CCN(C)C(=O)CN1CC2(CCNCC2)OC1=O
Second: Cc1cccc(=O)n1CCCNc1nc(N(C)C)nc2c1CCNC2
The “Percent Effect” value of the first is lower: -5.863% for the first, 32.54% for the second.

First: Cc1cc(NC2CCN(c3ccc(F)cc3)CC2)n2nc(C)cc2n1
Second: Cc1ccoc1C(=O)NC1CCN(Cc2cccc3c2OCCO3)CC1
The “Percent Effect” value of the first is lower: -5.138% for the first, 4.934% for the second.

Compared with `O=C(Nc1nccs1)C1CCN(Cc2cccc3c2OCCO3)CC1`, `Cc1csc(NC(=O)C2CCN(Cc3cccc4c3OCCO4)CC2)n1` is higher in “Percent Effect” value: 83.61% for the first, 93.8% for the second.

Going from `O=C(Nc1ccccn1)C1CCN(Cc2cc3c(cc2O)OCO3)CC1` to `O=C(Nc1ccccn1)C1CCN(Cc2cccc3c2OCCO3)CC1`, the “Percent Effect” value falls from 98.75% to 88.18%.

Compared with `c1cnnc(NCC2CN(Cc3cccc4c3OCCO4)CCO2)c1` (stereo not given), `CC(C)C(=O)NC1CCN(Cc2cccc3c2OCCO3)CC1` is higher in “Percent Effect” value: 4.711% for the first, 6.757% for the second.

Going from `O=C(Nc1nccs1)NC1CCOc2ccccc21` (stereo not given) to `O=C(NCCNCc1cccc2c1OCCCO2)C1CCCC1`, the “Percent Effect” value falls from 5.946% to -19.03%.

Going from `CNC(=O)C1CCN(Cc2cc3c(cc2O)CCC3)CC1` to `CNC(=O)N(Cc1c(F)cccc1F)C1CCCC1`, the “Percent Effect” value falls from 6.264% to -10.49%.

Compared with `Cc1cccc(C(C(=O)N2CC(Oc3ccccc3F)C2)N(C)C)c1` (stereo not given), `Cc1ccc([C@@H]2CN(S(=O)(=O)c3cccs3)C[C@H]2N(C)C)cc1` is lower in “Percent Effect” value: 3.868% for the first, -8.469% for the second.

Compared with `O=C(O)c1cc2c(c(S(=O)(=O)N(CCCO)c3ccccc3)c1)CCC2`, `c1ccc(-c2nc3c(c(NCc4nnc5n4CCC5)n2)CCNC3)cc1` is higher in “Percent Effect” value: -6.874% for the first, 90.53% for the second.

First: COc1ccc([C@@H]2CN(c3cnccn3)C[C@H]2N(C)C)cc1
Second: COc1ccc([C@@H]2CN(c3cc(OC)ncn3)C[C@H]2N(C)C)cc1
The “Percent Effect” value of the first is lower: 6.916% for the first, 11.08% for the second.

First: COc1ccc([C@@H]2CN(Cc3cccnc3N)C[C@H]2N(C)C)cc1
Second: COc1ccc([C@@H]2CN(Cc3ccncc3)C[C@H]2N(C)C)cc1
The “Percent Effect” value of the first is lower: 89.74% for the first, 115.9% for the second.

Going from `COc1ccc([C@@H]2CN(C(=O)CS(C)(=O)=O)C[C@H]2NC(C)=O)cc1` to `CCCn1ccnc1CN1C[C@@H](NC(C)=O)[C@H](c2ccc(OC)cc2)C1`, the “Percent Effect” value falls from -2.286% to -11.71%.

First: COc1ccc([C@@H]2CN(c3cc(OC)nc(N)n3)C[C@H]2N(C)C)cc1
Second: Nc1ncccc1CN1C[C@@H](C(=O)O)[C@H](c2cccc(F)c2)C1
The “Percent Effect” value of the first is lower: -18.13% for the first, -4.464% for the second.

First: COc1cnc(N2C[C@@H](CN3CCOCC3)C[C@H](CO)C2)nc1
Second: N#Cc1ccccc1C(=O)N1C[C@@H](CN2CCOCC2)[C@@H](CO)C1
The “Percent Effect” value of the first is higher: 15.13% for the first, -6.039% for the second.

First: Cc1ccccc1OCCSc1nnc(CC2CCS(=O)(=O)C2)n1C (stereo not given)
Second: Cn1c(CO)nnc1CC1CCN(Cc2ccc(C#N)cc2)CC1
The “Percent Effect” value of the first is lower: 3.275% for the first, 25.57% for the second.

Compared with `CC(C)=CCN1C[C@H]2CC[C@@H]1CN(C(=O)Cn1c(C)cc(C)nc1=O)C2`, `Cc1cc(C)nc(NCc2nnc3n2CCCCC3)n1` is higher in “Percent Effect” value: -7.163% for the first, -1.015% for the second.

First: N#Cc1ccc(CN2CCOCC2)cc1
Second: N#Cc1ccc(CSCCN2CCOCC2)cc1
The “Percent Effect” value of the first is higher: 91.68% for the first, -1.754% for the second.

Compared with `N#Cc1ccc(CN2CCC(CCc3ccc(O)cc3)CC2)cc1`, `N#Cc1ccc(CN2CCC(CN3CCOCC3)C2)cc1` (stereo not given) is higher in “Percent Effect” value: -49.48% for the first, 106.9% for the second.

Compared with `N#Cc1ccccc1CN1CCC(CN2CCOCC2)C1` (stereo not given), `N#Cc1ccccc1CN1CCCC(c2nccn2CC2CC2)C1` (stereo not given) is lower in “Percent Effect” value: 95.83% for the first, 7.864% for the second.

Going from `N#Cc1ccc(CCC(=O)N2CCC(CN3CCOCC3)CC2)cc1` to `O=C(CCN1CCOCC1)N1CCC(Cc2ccc(CO)cc2)C1` (stereo not given), the “Percent Effect” value falls from 91.48% to -13.67%.

First: CC(C)(C)C(O)CN1CCN(Cc2ccc(C#N)cc2)CC1 (stereo not given)
Second: N#Cc1ccc(N2CCCN(CC(=O)N3CCOCC3)CC2)cc1
The “Percent Effect” value of the first is higher: 1.533% for the first, -7.861% for the second.

Compared with `CC(C)N(C)CCCNC(=O)c1cnn(C(C)(C)C)c1C(F)(F)F`, `CCOC(=O)C(CO)NC(=O)CCc1cccc(OC2CCCC2)c1` (stereo not given) is lower in “Percent Effect” value: 5.452% for the first, -6.497% for the second.

Going from `CN(C)c1nc2c(c(NCc3nnc4n3CCCCC4)n1)CCNC2` to `C1CCc2nnc(CNc3nc(C4CC4)nc4c3CCNCC4)n2CC1`, the “Percent Effect” value falls from 114.9% to 99.26%.

Compared with `c1ccc2nc(N3CCCC3)c(NCc3nnc4n3CCC4)nc2c1`, `c1ccc2nc(N3CCCCC3)c(NCc3nnc4n3CCC4)nc2c1` is higher in “Percent Effect” value: -27.33% for the first, -16.15% for the second.

Compared with `c1ccc(-c2nc3c(c(NCc4n[nH]c5c4CCC5)n2)CCNC3)cc1`, `COCCNc1nc(C2CCCC2)nc2c1CCNCC2` is higher in “Percent Effect” value: -30.21% for the first, 12.56% for the second.

From ChEMBL document CHEMBL3988442, “University of Dundee, Small-Polar-MMV Screening Library” (2021)
